Screening results as filed in PubChem BioAssay.
In the library only some 6.7% were active in any assay of this set; here they are far more common.
PINK1 modulator = PINK1 expression modulation; PINK1 immunofluorescence, high-content cytometry, 24 h; Potency, µM (highest dose often 76.6 µM), for the others: top-dose activation (PINK1 increase), most hits filed as activators; 0.2% of 410,000 active; active means well fitted activation curve with a large enough effect; inconclusive means small, poorly fitted or top-dose-only effect; cell line not stated here; further: % of control where 0% means no effect; nearly all actives have a fitted effect of over 65% in size
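Measures PINK1 amount and localization on or inside mitochondria by immunofluorescence. Stable cells get compounds at 5 concentrations for 24 hours before fixation and staining; CCCP controls included.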
SW480 rerep = induces DNA re-replication in SW480 colon adenocarcinoma cells; SW480 DNA re-replication, Hoechst DNA content imaging, 48 h; Potency, µM (doses to about 46.1 µM), without a hit: at the top dose re-replication activation, hits mostly activators; 1.8% of 340,000 active; further: % of control where 0% means no effect; nearly all actives have a fitted effect of over 55% in size
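Compounds, transferred as 23 nL by pin tool, were incubated with cells for 48 hr; DNA content per nucleus was then quantified by Hoechst staining and fluorescence plate imaging.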
MCF10A rerep = inducers of DNA re-replication in MCF 10A breast cells | 2.9% of 350,000 active | MCF 10A DNA re-replication, Hoechst nuclear intensity, 48 h | AID 624296 | Potency, µM (titrated, usually from 46.1 µM), for the others: at the highest dose activity, positive = re-replication, actives largely listed as activators; further: % of control where 0% means no effect; nearly all actives have a fitted effect of over 50% in size
KB-3-1 tox = KB-3-1 parental cell cytotoxicity; KB-3-1 viability, CellTiter-Glo ATP luminescence, 72 h; 1.4% of 400,000 active; Potency, µM (highest dose often 46.1 µM), usual class: cytotoxic; further: on the % scale 0 is the no-effect control and ±100 the full control effect; nearly all actives have a fitted effect of over 60% in size
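Cells are dispensed, compounds pinned in, plates held at 37 °C for 72 h, then CellTiter-Glo is added and luminescence read after 10 minutes. Cell line: parental KB-3-1 in phenol-red-free DMEM, 10% FBS.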
KB-V1 cytotox = kills drug-selected multidrug resistant KB-V1 cells; KB-V1 MDR cells viability, CellTiter-Glo, 72 h; Potency, µM (series often up to 46.1 µM), actives largely listed as cytotoxic; 3.4% of 400,000 active; AID 1347076; further: on the % scale 0 is the no-effect control and ±100 the full control effect; nearly all actives have a fitted effect of over 60% in size
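Cells of the MDR subline KB-V1 are plated, dosed with compound at multiple concentrations, and incubated 72 h at 37 degrees C; CellTiter-Glo is then added and luminescence read after 10 min.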
The depositor's hits bear a star; i = inactive; ? = inconclusive; / = no result given; [ ] = dose if it differs, or a comment. Unless noted, the call rests on the fitted dose curve; in most records, active means well fitted curve in the direction sought with a large enough effect; inconclusive means small, poorly fitted or top-dose-only effect, or another doubt; inactive means no such curve, though single readings can be large; an effect the other way counts as inactive or inconclusive. Potency means the concentration at half of the fitted maximal effect.

SMILES	PINK1 modulator	SW480 rerep	MCF10A rerep	KB-3-1 tox	KB-V1 cytotox
Cn1c(=O)c2c(nc(Sc3ncccn3)n2Cc2ccc(Cl)cc2)n(C)c1=O	-0.6%	-1.3%	7.4%	i	i
CC(C)(C)[C@H]1COC(=O)CCC/C=C/C[C@H](CC(=O)NCCO)C(=O)N1	0.4%	0.8%	19.4%	i	i
O=C(CC(=O)c1ccccc1)c1ccccc1	4.6%	9.3%	15.4%	i	i
C=CC(=O)N1C/C(=C/c2ccc(Cl)cc2)C(=O)/C(=C\c2ccc(Cl)cc2)C1	1.6%	1.46µM*	?	?	i
CC(=O)c1cccc(-n2nnnc2SCC(=O)N2CCCC2)c1	2.5%	-0.2%	1.4%	i	i
O=C(COc1ncnc2c1cnn2-c1ccccc1)Nc1ccc(S(=O)(=O)N2CCCCC2)cc1	-1.7%	-1.0%	2.7%	i	20.6µM*
COc1ccc(CCNC(=O)c2c([S-])n(-c3ccc(C)cc3)c3cccc[n+]23)cc1	1.1%	?	11.5%	11.6µM*	i
CCc1ccccc1NCC(=O)Nc1ccc(Cl)c(C(F)(F)F)c1	?	?	?	?	20.6µM*
Cc1ccc(NC(=O)c2ccc(S(=O)(=O)N3CCCC3)cc2)cc1	0.1%	0.3%	15.1%	i	23.1µM*
CCN(Cc1ccccc1)S(=O)(=O)c1cc(C(=O)Nc2cc(Cl)cc(Cl)c2)ccc1F	44.7µM*	/	/	/	/
Cc1ccc(NS(=O)(=O)c2cc(C(=O)NCCSc3ccc(C)cc3)ccc2C)cc1	-0.3%[38.3 µM]	15.7%	25.5%	i	16.4µM*
O=C1CC(c2cccc([N+](=O)[O-])c2)c2c(ccc3ccccc23)N1 (stereo not drawn)	-0.6%	?	?	?	5.8µM*
OC1(c2cccnc2)CCN(Cc2ccc3c(c2)CN(Cc2cc(F)ccc2F)CCO3)CC1	-1.1%	/	/	/	/
COC(=O)c1cc(OC)c(OC)cc1NC(=O)c1c(-c2ccccc2Cl)noc1C	?	?	26.5%	?	3.26µM*
CCC(C)c1ccc(S(=O)(=O)N2CCN(C(C)C(=O)NC3CCCC3)CC2)cc1 (stereo not drawn)	-0.3%	-0.8%	16.8%	i	5.8µM*
OCCN1CCN(c2nc(-c3ccccc3)c3cc(Br)ccc3n2)CC1	0.1%	20.6µM*	18.4µM*	i	i
O=C1C(=O)c2ccccc2C(O)=C1c1cccc([N+](=O)[O-])c1	-1.7%	23.1µM*	15.4%	?	?
COc1cccc(OC)c1C(=O)NC(=S)NCc1cccnc1	-1.8%	-5.9%	-2.5%	i	i
CCOC(=O)c1c(CSc2ccc(CC)cc2)oc2ccc(O)c(CN(C)C)c12	-3.7%	18.4µM*	?	?	?
CNC(=O)c1sc(N2N=C3/C(=C\c4ccccc4)CCCC3C2c2ccccc2)nc1C (stereo not drawn)	-3.1%	8.2µM*	?	/	/
COc1cccc(NC(=O)C2=C(C)C(=O)OC23CCN(C(C)=O)CC3)c1	1.3%	/	/	i	?
CC(C)Cn1c2nc3ccccc3nc2c2c(=O)n(CCN3CCOCC3)cnc21	-0.5%	-4.1%	-0.2%	i	?
COc1ccc(Cl)cc1Nc1nc2ccc(C)cc2n2cnnc12	8.6%	-9.6%	8.2µM*	i	i
COc1ccc2nc(N3CCC(C)CC3)c(C#N)cc2c1	5.1%	20.6µM*	5.8µM*	i	i
CC(=O)C1=C(c2ccccc2)OC(N)=C(C#N)C1c1ccccc1C (stereo not drawn)	3.4%	-6.5%	-0.7%	i	i
SMILES	PINK1 modulator	SW480 rerep	MCF10A rerep	KB-3-1 tox	KB-V1 cytotox
Cc1ccc(C(C)NC(=O)CSc2ccc(S(=O)(=O)N3CCOCC3)cn2)cc1C (stereo not drawn)	0.6%	3.0%	13.8%	i	18.4µM*
COc1ccc(N2CCN(CC(=O)Nc3cccc(S(=O)(=O)N4CCOCC4)c3)CC2)cc1	1.1%	-3.1%	12.1%	?	10.3µM*
OCCNC(=S)NCCc1ccccc1	-0.3%	?	-3.7%	i	i
Cc1ccccn1	/	1.2%	7.7%	/	/
Clc1ccc(C[n+]2csc3ccccc32)cc1	12.4%	-705.7%	-0.8%	i	23.1µM*
CN(c1ccc([N+](=O)[O-])cc1C(=O)Nc1ccccc1)C1CCCCC1	1.4%[38.3 µM]	8.9%	-0.8%	i	13µM*
Cc1c(C(=O)NCc2ccc(F)cc2)sc(=O)n1Cc1ccccc1F	0.4%	/	/	i	?
Cc1onc(-c2c(F)cccc2Cl)c1C(=O)Nc1sc2c(c1C(N)=O)CCC2	-0.2%[38.3 µM]	?	5.01µM*	?	?
C=CCn1c(SCC(=O)NCc2ccccc2)nnc1C1CCCCC1	-1.4%	-0.4%	29.0%	i	?
CSCCC(NC(=O)C1CCC(C)CC1)C(=O)N1CCN(c2ccccn2)CC1 (stereo not drawn)	1.7%[38.3 µM]	2.3%	3.9%	i	?
Cc1ccc(S(=O)(=O)N(C)CC(=O)Oc2ccc(-c3nnco3)cc2)cc1	3.4%	-3.9%	2.1%	i	?
O=C(Nc1ccccc1OCc1cc(=O)n2ccccc2n1)c1cccc(Br)c1	-5.5%	/	/	/	/
O=C(CN1C2=NCCCN2c2ccccc21)c1cccc(Br)c1	1.1%	3.0%	1.1%	?	?
COc1ccc(/C=N/n2c(SC)nnc2-c2ccccc2)cc1C	2.4%	7.31µM*	18.4µM*	?	18.4µM*
CC(=O)n1cc([C@@H]2C=C(C(=O)O)O[C@H](OCc3ccc(CO)cc3)C2)c2ccccc21	-1.1%	?	?	i	i
CC(=O)Nc1ccc(S(=O)(=O)N(CCCN2CCOCC2)Cc2cccs2)cc1	5.9%	7.2%	1.16µM*	i	i
Cc1ccc(S(=O)(=O)N2CCN(c3nc(-n4ccnn4)nc4ccccc34)CC2)cc1	0.1%	/	/	/	/
Cc1ccc(-c2csc(NC(=O)Cn3cnc4c3c(=O)n(C)c(=O)n4C)n2)cc1C	5.7%	11.5%	20.6µM*	i	i
Cc1cccc(C)c1OC(=O)CSc1nnc(CNC(=O)c2ccccc2)o1	-0.4%	/	/	i	i
COc1ccc(C2c3ccc4ccccc4c3Oc3ncn(CCCO)c(=N)c32)cc1OC (stereo not drawn)	0.8%	18.4µM*	18.4µM*	?	?
Cc1nc2ccccc2nc1CN1CCOc2ccc(C3(O)CCN(c4ccccc4F)CC3)cc2C1	1.1%	/	/	/	/
O=C(Cc1cccs1)N[C@@H]1c2ccccc2CC[C@@H]1OCc1ccccc1	8.2%	0.1%	-1.9%	i	i
